INHIBITION data for 64 compounds are collected here from ChEMBL document CHEMBL4513216, “Probing the Open Global Health Chemical Diversity Library for Multistage-Active Starting Points for Next-Generation Antimalarials” (ACS Infect Dis, 2020).

Among all 69,000 compounds or so, about 8,600 (12%) showed an effect of 50% or more. This excerpt belongs to a sample that is enriched for strong results.

This test concerns Plasmodium berghei. The test can be described thus: Screen against P. berghei liver stage (PbLuc), transformed with Luciferase, at 10uM. Type of test: functional, HepG2. To be noted: tested at 10 uM.
In the case of `Cc1nc(-c2nnc[nH]2)sc1C(=O)N1CCCC1c1cccs1` (centres undefined), the INHIBITION is recorded as -81.2%. For `Cc1ccc(NS(=O)(=O)c2cccc(C#N)c2)c(CN(C)C)c1`, the INHIBITION was -0.613%. The value for `Cc1ccc(CN2CCCC(c3nn(C)c4nccnc34)C2)s1` (centres undefined) was 37.6%.

For `CC[C@H]1N(Cc2ccc(OC)cc2)CCC[C@]12CCC(=O)N2C`, the INHIBITION was 6.27%. For `CCN(Cc1ccc(C)o1)C(=O)C(C)n1ccnc1C(C)C` (centres undefined) the value was 13%; for `CC(=O)c1cn(CC(=O)N[C@H](C(=O)O)C(C)C)c2ccccc12`, 35.1%; for `CN1CCC(c2n[nH]c3ncccc23)C1` (centres undefined), -10.5%. With `COc1cc2c(cc1CN1CCCCC1CN1CCOCC1)CCC2` (centres undefined), the INHIBITION is recorded as 13.9%.

In the case of `CC(C)n1nc(CN2CCCCC2)c2c1CN(C(=O)c1ccno1)C2`, the INHIBITION is reported as 26.5%. The value for `COc1cc2cc(C)c(SCCN3CCCC3)nc2cc1OC` was 33.2%; that for `CC(C)N1CC(NC(=O)c2ccc(Cl)s2)CC1=O` (centres undefined) was 83.8%. Regarding `Cc1ncsc1CN1CCn2nc(CCC(=O)N3CCCC3)cc2C1`, the INHIBITION stood at 14.9%. Consider `CC1c2ncc(CN3CCN(C)CC3)n2CCN1Cc1ccc(F)cc1` (centres undefined), for which the INHIBITION is 11.5%. `Cc1cc(CN2CC[C@H]3C[C@@H](c4nccs4)O[C@@H]3C2)no1`: the INHIBITION was found to be 57.9%. For `COCCCS(=O)(=O)N(Cc1cccc(C)c1)Cc1ccccn1`, the INHIBITION stood at 4.13%. For `Cc1nccn1CCC1CCCCN1C(=O)c1ccc(N(C)C)cc1` (centres undefined), the INHIBITION was 66.9%. As for `O=C1CSc2ccccc2N1Cc1noc(C2CCCO2)n1` (centres undefined), the INHIBITION is on record as 7.6%. `CCCn1[nH]c(CNc2cccc(Cl)c2)nc1=O`: the INHIBITION is recorded as 46.4%. As to `COc1ccc(CNC(C)Cn2cccn2)c(OC)c1OC` (centres undefined), the INHIBITION worked out at 25.1%. Turning to `CN(C)C(=O)c1cn2cc(-c3ccccc3Cl)n(CC3CC3)c(=O)c2n1`, the INHIBITION is -0.273%.

On to `CN(Cc1cccnc1)C1CC2(CCN(C(=O)c3ccnnc3)CC2)C1`, for which the INHIBITION amounted to 53.9%. For the compound `CC(C)c1cc(NCC2(CO)CCC2)ncn1`, the INHIBITION was 66.7%. For `CC1CN(Cc2cccc(C#N)c2)CCN1c1ccc2nncn2n1` (centres undefined) the value was 53.5%. For the compound `Cc1ccc(Cc2cnc(C3CCNCC3)cn2)cc1`, the INHIBITION is 13.5%.

In the case of `CC(OCc1ccccc1)C(=O)NCc1ccc(N(C)C)cc1` (centres undefined), the INHIBITION is 33.3%. For `C1=C(c2c[nH]c3ncccc23)CCN(Cc2nnc(C3CC3)o2)C1` the value was 71.4%. The value for `CC1CCC(O)(CSc2nnnn2C2CC2)CC1` (centres undefined) was -44.2%. On to `O=C(O)c1ccccc1-c1cnc(Cn2c(=O)cc[nH]c2=O)s1`, for which the INHIBITION amounted to 22%. `COCCN(Cc1ccc(C)cc1)CC1CCOC1` (centres undefined): the INHIBITION was found to be 67.4%. For the compound `COc1cccc(CC(=O)N2CCC3(CC2)OCCCC3O)c1OC` (centres undefined), the INHIBITION amounted to 69.7%. Consider `Cc1cccc(NC(=O)C(C)Nc2cccc(CN3CCOC3=O)c2)c1` (centres undefined), for which the INHIBITION was -18.15%. The value for `c1ccc(Cc2nc(CNCCn3cccn3)cs2)cc1` was 21.5%; that for `c1csc(CN(Cc2ccsc2)CC2CCCO2)n1` (centres undefined) was -12.2%; that for `CSc1ccccc1C(=O)NCCCN1CCc2ccccc2C1` was 5.03%. For `Cc1cc(CN2CCC3(CC2)COC(COCC2CC2)C3)no1` (centres undefined) the value was 22.2%. `Cc1csc(Nc2cc(C3CN(C(C)C)C3)nc(C)n2)n1`: the INHIBITION amounted to 37.8%. The value for `Cc1ccccc1CN1CCCN(C(=O)c2ccn(C)c(=O)c2)CC1` was -7.46%; that for `Cc1cc(C)c2[nH]c(C(=O)NCCN3CCNC3=O)c(C)c2c1` was -16.3%; that for `Oc1cc(C2CCCCN2C2CCCC2)nc(-c2cccnc2)n1` (centres undefined) was 15.5%. Take `O=C(NCc1cccc(F)c1)Nc1ccn(CCN2CCOCC2)n1`: the INHIBITION is 40.5%. Take `Cn1c(=O)[nH]c(=O)n2c(CC(=O)Nc3c(Cl)cccc3Cl)cnc12`: the INHIBITION was 9.32%. The value for `NS(=O)(=O)c1ccc(NCc2ccccc2)cc1C(F)(F)F` was 77.7%. As for `O=C(c1ccn(-c2ccccc2)n1)N1CCCC(n2cccn2)C1` (centres undefined), the INHIBITION was 2.97%. As for `CCN1CCN(Cc2ccnc(-c3cccnc3)n2)CC1`, the INHIBITION came to 46.1%. On to `Cc1nc(C2CCCNC2)nc2c1CCCN2Cc1ccccn1` (centres undefined), for which the INHIBITION came out at 11.8%.

For `Cc1cc(-n2c(C)cn(CN(C)C3CCS(=O)(=O)C3)c2=O)no1` (centres undefined), the INHIBITION is recorded as 38.8%. For `Cc1ccc(=O)n(CC2(O)CCN(Cc3cnc(C)nc3)CC2)n1` the value was 15.9%; for `CC(=O)NCCOc1c(Cl)cccc1Cl`, 22%; for `Cc1nc(N)nc(C)c1CC(=O)NCc1ccc2nonc2c1`, 61.2%.

Turning to `O=C(c1ccccc1Cl)N1CCN(CCc2ccccn2)CC1`, the INHIBITION is 30%. For `COc1ccccc1Cc1cc(O)nc(NC(C)CN(C)C)n1` (centres undefined) the value was 9.63%. The value for `Cc1nc(C)c(C)c(N2CCC(NCCOc3ccccc3)CC2)n1` was 77.8%; that for `CC(C)(Oc1ccc(F)cc1)C(=O)NCc1ccco1` was -0.797%. Turning to `O[C@H]1CN(Cc2cc3ccccc3o2)CC[C@@]12CCCO2`, the INHIBITION is recorded as 15.9%. For `Cc1nc(-c2cccs2)ccc1C(=O)N1CCN(CCO)CC1` the value was 27.6%; for `CN(Cc1ccncc1)c1cncc(Br)c1`, 33.4%; for `O=C(CC1CC1)NC[C@]12COC[C@H]1CN(c1ncc(F)cn1)C2`, 1.48%.

For `NC(=O)c1cnn2c(C3CCN(CCO)CC3)ccnc12`, the INHIBITION is given as 14.55%. The value for `Cc1nnc2n1CCN(CCOc1cccc(C#N)c1)C2` was 44.1%; that for `CCc1cc(CNC(=O)N(C2CC2)C(C)c2ccco2)[nH]n1` (centres undefined) was 55.9%. Consider `O=C(Cn1c(=O)[nH]c2cn(-c3ccccc3)c(=O)n21)Nc1ccccc1`, for which the INHIBITION is reported as 23.2%. In the case of `Cc1cccc(CN2C(=O)CCC23CCN(c2ccccn2)CC3)n1`, the INHIBITION was -11%. The value for `Cc1cc(N2CCC(Cc3ccncc3)C2)ncn1` (centres undefined) was -2.09%. As for `CCn1cc(CN2CCCN(C(=O)CCc3nccs3)CC2)cn1`, the INHIBITION is listed as 1.78%.
